# Results taken from PubChem BioAssay (EPA / NIEHS).
# Inconclusive results are not listed. The source made the active and inactive calls. Rule for the calls: active = hit-call score of the fitted dose curve at least 0.9, where 1 is the maximum; inconclusive = response in the unintended direction; inactive = score below 0.9.
# Columns and labels:
# [1] = target: human IkappaB Kinase alpha (IKKa), CHUK (gene 1147) (UniProt O15111); assay: NVS_ENZ_hIKKa: NovaScreen (NVS) Enzymatic Assay for human IkappaB Kinase alpha (IKKa) (AID 2283167)
# Experimental: NVS_ENZ_hIKKa is a biochemical, single-readout assay that uses extracted gene-proteins in a cell-free assay. Measurements were taken 1 hour after chemical dosing in a 384-well plate.NVS_ENZ_hIKKa is one of one assay component(s) measured or calculated from the NVS_ENZ_hIKKa assay. It is designed to make measurements of enzyme activity, a form of enzyme reporter, as detected with fluorescence intensity signals by Fluorescence and electrophoretic mobility shift technology.Data from the assay component NVS_ENZ_hIKKa was analyzed into 1 assay endpoint. This assay endpoint, NVS_ENZ_hIKKa, was analyzed in the positive analysis fitting direction relative to DMSO as the negative control and baseline of activity. Using a type of enzyme reporter, loss-of-signal activity can be used to understand changes in the enzymatic activity as they relate to the gene CHUK. Furthermore, this assay endpoint can be referred to as a primary readout, because this assay has produced multiple assay endpoints where this one serves a enzymatic activity function. To generalize the intended target to other relatable targets, this assay endpoint is annotated to the kinase intended target family, where the subfamily is serine/threonine kinase. […]
# [2] = target: human Insulin Receptor (InsR), INSR (gene 3643) (UniProt P06213); assay: NVS_ENZ_hInsR: NovaScreen (NVS) Enzymatic Assay for human Insulin Receptor (InsR) (AID 2283168)
# In short: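 Cell-free enzyme assay read 1 h post-dose by fluorescence after substrate/product mobility-shift separation. Duplicate 25 uM primary screen, then singleton concentration-response up to 50 uM for compounds passing threshold; loss of signal vs DMSO.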
# [3] = target: human Janus Kinase 2 (Jak2), JAK2 (gene 3717) (UniProt O60674); assay: NVS_ENZ_hJak2: NovaScreen (NVS) Enzymatic Assay for human Janus Kinase 2 (Jak2) (AID 2283169)
# In short: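 Single-point duplicate screen at 25 uM, with hits run in concentration series to a 50 uM top dose. Substrate-product separation by mobility shift with fluorescence detection, 1 h post-dosing; DMSO baseline.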
# [4] = target: human c-Jun N-terminal Kinases (JNK2), MAPK9 (gene 5601) (UniProt P45984); assay: NVS_ENZ_hJNK2: NovaScreen (NVS) Enzymatic Assay for human c-Jun N-terminal Kinases (JNK2) (AID 2283171)
# In short: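 Chemicals first tested in duplicate at 25 uM, then in singleton concentration series up to 50 uM, against extracted JNK2 enzyme. Activity loss read by fluorescence with mobility-shift separation 1 h post-dose; DMSO baseline.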
# [5] = target: human MET Proto-Oncogene, Receptor Tyrosine Kinase (MET), MET (gene 4233) (UniProt P08581); assay: NVS_ENZ_hMet: NovaScreen (NVS) Enzymatic Assay for human MET Proto-Oncogene, Receptor Tyrosine Kinase (MET) (AID 2283180)
# In short: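 Hits from a 25 uM duplicate screen were retested in concentration series up to 50 uM. Enzyme activity was measured by fluorescence after electrophoretic separation of product from substrate, 1 h after compound addition, relative to DMSO.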
# human IkappaB Kinase alpha (IKKa), CHUK (gene 1147), sequence (O15111 whole entry, looked up): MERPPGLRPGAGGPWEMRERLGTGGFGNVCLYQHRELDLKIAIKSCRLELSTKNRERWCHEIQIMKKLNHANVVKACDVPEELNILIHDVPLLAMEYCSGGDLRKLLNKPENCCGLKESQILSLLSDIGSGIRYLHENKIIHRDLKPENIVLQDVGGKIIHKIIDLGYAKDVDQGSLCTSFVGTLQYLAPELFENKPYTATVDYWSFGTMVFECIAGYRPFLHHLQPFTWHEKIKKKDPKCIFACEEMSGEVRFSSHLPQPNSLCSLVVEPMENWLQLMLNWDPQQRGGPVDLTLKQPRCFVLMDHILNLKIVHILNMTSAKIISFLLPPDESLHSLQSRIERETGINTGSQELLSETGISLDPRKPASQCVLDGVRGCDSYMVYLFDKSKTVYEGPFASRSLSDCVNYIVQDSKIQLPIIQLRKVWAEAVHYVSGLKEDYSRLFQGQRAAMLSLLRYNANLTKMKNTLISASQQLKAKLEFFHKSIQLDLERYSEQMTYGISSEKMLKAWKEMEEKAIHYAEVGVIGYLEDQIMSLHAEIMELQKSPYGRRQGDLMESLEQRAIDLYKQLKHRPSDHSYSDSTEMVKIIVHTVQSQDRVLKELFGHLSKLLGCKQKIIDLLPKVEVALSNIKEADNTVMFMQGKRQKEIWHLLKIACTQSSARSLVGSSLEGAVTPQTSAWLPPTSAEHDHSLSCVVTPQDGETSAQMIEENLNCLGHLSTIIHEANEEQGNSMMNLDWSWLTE
# human MET Proto-Oncogene, Receptor Tyrosine Kinase (MET), MET (gene 4233), sequence (P08581 whole entry, looked up): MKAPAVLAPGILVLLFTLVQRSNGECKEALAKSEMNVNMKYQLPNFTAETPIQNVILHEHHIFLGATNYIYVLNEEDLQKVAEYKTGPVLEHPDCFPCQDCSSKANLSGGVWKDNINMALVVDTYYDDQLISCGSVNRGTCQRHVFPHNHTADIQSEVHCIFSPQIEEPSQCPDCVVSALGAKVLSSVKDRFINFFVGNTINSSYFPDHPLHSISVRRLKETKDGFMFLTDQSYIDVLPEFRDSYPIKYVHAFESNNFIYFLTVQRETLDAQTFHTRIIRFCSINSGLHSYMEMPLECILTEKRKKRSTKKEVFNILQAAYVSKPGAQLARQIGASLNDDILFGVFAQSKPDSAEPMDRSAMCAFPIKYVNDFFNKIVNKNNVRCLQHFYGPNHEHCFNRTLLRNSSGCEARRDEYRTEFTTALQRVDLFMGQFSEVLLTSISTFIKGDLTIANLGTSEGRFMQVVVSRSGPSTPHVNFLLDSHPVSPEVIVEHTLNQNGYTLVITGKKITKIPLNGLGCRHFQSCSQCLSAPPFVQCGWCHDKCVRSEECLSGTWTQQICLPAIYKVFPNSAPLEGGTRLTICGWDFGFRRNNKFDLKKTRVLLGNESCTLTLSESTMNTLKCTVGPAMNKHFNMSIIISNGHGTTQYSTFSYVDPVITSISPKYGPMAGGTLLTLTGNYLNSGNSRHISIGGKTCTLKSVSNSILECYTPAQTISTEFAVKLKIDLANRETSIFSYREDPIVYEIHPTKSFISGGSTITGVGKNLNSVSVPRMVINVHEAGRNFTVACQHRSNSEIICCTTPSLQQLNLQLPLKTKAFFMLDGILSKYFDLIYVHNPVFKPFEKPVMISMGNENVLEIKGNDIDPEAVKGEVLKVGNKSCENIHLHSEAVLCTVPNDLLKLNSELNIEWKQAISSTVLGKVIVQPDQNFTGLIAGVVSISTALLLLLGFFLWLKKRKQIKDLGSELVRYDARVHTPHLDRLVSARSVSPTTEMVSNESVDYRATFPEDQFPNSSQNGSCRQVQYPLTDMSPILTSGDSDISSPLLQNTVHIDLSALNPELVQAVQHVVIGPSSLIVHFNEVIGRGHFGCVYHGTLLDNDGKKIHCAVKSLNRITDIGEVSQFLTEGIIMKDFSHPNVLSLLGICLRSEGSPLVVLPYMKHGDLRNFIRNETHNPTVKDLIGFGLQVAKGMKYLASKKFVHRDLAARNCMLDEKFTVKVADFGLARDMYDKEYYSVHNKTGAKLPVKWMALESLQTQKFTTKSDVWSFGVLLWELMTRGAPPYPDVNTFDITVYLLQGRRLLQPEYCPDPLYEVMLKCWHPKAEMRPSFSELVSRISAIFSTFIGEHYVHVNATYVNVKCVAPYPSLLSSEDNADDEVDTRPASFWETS
# human Insulin Receptor (InsR), INSR (gene 3643), sequence (P06213 whole entry, looked up): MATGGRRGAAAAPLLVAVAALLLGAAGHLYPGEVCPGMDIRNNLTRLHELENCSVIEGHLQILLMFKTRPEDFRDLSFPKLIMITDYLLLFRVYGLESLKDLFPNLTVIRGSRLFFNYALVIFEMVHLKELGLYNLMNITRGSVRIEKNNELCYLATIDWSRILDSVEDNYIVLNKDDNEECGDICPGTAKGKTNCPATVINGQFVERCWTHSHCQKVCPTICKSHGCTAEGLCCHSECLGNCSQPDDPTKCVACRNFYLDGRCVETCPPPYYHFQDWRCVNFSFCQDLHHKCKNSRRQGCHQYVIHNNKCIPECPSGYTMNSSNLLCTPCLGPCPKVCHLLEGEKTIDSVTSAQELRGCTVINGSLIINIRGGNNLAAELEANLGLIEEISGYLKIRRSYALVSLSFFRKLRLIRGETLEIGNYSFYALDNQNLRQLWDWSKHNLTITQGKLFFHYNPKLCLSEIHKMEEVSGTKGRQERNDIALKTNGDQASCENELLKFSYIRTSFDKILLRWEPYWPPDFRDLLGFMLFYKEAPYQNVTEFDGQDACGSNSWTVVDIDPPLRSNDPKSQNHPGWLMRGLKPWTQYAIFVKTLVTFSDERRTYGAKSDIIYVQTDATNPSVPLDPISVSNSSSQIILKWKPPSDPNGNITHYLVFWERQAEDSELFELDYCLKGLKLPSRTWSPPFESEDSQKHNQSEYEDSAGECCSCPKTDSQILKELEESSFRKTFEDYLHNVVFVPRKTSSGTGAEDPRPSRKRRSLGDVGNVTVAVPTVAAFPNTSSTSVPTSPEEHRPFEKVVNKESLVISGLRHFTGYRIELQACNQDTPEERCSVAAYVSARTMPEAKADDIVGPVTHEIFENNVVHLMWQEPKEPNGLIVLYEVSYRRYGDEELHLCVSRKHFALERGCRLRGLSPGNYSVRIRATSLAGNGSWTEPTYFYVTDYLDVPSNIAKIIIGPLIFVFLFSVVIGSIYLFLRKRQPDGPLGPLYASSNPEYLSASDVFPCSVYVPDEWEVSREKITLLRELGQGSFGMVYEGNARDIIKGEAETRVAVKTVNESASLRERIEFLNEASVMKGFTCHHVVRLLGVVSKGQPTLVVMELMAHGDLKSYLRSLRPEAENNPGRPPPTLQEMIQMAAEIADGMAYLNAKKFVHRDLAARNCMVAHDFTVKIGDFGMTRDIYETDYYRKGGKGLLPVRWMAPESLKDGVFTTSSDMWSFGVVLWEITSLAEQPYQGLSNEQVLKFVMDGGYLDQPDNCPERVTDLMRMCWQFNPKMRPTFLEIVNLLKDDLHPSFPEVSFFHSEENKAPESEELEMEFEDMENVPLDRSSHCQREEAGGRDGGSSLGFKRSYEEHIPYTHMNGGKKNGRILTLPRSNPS
# human c-Jun N-terminal Kinases (JNK2), MAPK9 (gene 5601), sequence (P45984 whole entry, looked up): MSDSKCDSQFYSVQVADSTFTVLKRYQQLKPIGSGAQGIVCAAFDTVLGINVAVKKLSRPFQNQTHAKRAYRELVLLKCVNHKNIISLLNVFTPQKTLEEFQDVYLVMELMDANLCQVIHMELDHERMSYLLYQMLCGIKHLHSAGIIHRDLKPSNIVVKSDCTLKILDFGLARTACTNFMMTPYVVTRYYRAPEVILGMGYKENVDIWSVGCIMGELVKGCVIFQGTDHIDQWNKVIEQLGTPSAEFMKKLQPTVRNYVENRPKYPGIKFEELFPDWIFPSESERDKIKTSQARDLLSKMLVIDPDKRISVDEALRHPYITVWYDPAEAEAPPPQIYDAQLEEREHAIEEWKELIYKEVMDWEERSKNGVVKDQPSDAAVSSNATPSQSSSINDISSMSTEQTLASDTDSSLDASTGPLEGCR
# human Janus Kinase 2 (Jak2), JAK2 (gene 3717), sequence (O60674 whole entry, looked up): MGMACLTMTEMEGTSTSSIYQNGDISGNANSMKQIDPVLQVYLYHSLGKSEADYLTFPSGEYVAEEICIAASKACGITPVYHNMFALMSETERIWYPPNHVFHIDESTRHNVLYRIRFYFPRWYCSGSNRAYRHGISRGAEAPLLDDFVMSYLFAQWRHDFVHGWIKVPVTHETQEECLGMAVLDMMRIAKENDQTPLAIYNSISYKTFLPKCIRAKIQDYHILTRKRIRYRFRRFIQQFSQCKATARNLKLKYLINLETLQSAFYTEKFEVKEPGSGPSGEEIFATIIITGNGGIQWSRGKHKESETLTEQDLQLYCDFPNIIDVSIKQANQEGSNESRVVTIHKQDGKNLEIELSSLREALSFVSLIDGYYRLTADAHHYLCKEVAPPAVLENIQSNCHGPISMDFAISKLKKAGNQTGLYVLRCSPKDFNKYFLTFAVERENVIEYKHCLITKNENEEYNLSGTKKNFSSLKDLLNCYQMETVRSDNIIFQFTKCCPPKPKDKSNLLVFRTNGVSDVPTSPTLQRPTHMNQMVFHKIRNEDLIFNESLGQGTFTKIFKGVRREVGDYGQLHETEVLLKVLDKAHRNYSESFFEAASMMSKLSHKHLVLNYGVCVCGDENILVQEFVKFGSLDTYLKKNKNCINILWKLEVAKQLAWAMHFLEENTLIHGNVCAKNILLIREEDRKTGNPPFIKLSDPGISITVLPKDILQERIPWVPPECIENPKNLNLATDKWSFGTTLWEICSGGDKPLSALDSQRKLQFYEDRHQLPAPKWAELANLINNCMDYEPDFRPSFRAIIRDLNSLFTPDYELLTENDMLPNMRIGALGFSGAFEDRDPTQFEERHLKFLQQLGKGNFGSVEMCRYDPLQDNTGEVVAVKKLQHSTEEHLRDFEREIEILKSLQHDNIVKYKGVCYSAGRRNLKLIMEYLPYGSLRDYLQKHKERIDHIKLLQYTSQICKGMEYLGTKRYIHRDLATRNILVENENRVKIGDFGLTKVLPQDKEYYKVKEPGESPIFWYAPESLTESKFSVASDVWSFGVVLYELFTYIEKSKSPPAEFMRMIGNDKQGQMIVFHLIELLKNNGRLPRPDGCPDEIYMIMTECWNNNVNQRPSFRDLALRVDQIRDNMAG
smiles,measurement,setting,value
CCN(CC)N=O,outcome,[1],inactive
ClCCOCCCl,outcome,[1],inactive
CCCCCCCCCCCCCN1CC(C)OC(C)C1 (stereo not drawn),outcome,[2],inactive
c1ccc2c(c1)-c1cccc3cccc-2c13,outcome,[2],inactive
COc1cc(C=O)cc2c1[C@H](COC(N)=O)[C@]1(OC(C)=O)ON2C[C@H]2[C@@H]1N2C(C)=O,AC50,[3],6.08 nM (active)
CCNS(=O)(=O)C(F)(F)C(F)(F)C(F)(F)C(F)(F)C(F)(F)C(F)(F)C(F)(F)C(F)(F)F,outcome,[4],inactive
same,outcome,[5],inactive
O=[N+]([O-])C(Br)(CO)CO,outcome,[5],inactive
